High-throughput results as filed in PubChem BioAssay.
D3 antag = blocks the human D3 dopamine receptor; D3R cells, DiscoveRx beta-arrestin luminescence, antagonist mode; hits give low values; max response, negative = inhibition, %; 2.5% of 360,000 active; AID 652054; in the data active = max response below about -50%; inconclusive = no clear call, values can overlap the other calls; note: % is set by controls: 0 for no effect and ±100 for the full control effect
Target sequence (P35462 whole entry, looked up): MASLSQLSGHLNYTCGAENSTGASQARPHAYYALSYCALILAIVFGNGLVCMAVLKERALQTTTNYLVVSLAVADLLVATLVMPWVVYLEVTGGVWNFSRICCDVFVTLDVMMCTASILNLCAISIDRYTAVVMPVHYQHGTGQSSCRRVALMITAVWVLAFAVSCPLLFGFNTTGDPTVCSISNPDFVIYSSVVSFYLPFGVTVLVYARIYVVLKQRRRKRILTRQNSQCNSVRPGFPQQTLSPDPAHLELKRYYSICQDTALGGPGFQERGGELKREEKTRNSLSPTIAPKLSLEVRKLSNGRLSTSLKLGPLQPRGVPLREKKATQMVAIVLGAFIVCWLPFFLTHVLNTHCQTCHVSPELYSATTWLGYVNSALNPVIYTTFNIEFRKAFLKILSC
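Cells plated overnight at 1500 cells/well, then exposed to library compounds with dopamine controls for 90 minutes at 37 degrees C. DiscoveRx reagent added for 30–60 minutes at room temperature; luminescence read, quantitative HTS format.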
ClpP mod = qHTS Assay for Activators of ClpP; ATP-dependent Clp protease proteolytic subunit (Bacillus subtilis (strain 168)), P80244; purified B. subtilis ClpP, FRET peptide cleavage, 20 min; Potency, µM (series often up to 57.5 µM), for the others: at the top dose activity change, negative = active; 1.9% of 340,000 active; active = well fitted falling curve with a large enough effect; inconclusive = small, poorly fitted or top-dose-only effect; inactive = no such curve, though single readings can be large or run the other way; note: potency is the fitted concentration of half-maximal effect; the source files actives as falling curves though it sought activators and does not explain the sign; nearly all actives have a fitted effect of over 65% in size
Target sequence (P80244 whole entry, looked up): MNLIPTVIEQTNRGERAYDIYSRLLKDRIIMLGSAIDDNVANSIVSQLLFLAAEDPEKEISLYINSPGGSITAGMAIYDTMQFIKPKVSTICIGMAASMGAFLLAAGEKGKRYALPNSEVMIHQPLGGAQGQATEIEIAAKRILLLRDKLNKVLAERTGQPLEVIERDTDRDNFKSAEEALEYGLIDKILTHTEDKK
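Buffer: 100 mM Tris/HCl pH8, 100 mM KCl, 0.05% low protease BSA, 2.5% glycerol, 0.01% Tween-20. ClpP 10 microg/mL final; 20 min RT; delta FRET normalized to ADEP and DMSO controls.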
DT40 TDP1 CPT = DT40-hTDP1 cell growth loss with CPT; 12% of 420,000 active; AID 686979; Potency, µM (highest dose often 46.2 µM), for the others: top-dose activity change, negative = growth inhibition, actives largely listed as inhibitors; chicken DT40 Tdp1-/-;hTDP1 cells + 20 nM CPT, ATP luminescence, 48 h; note: potency is the fitted concentration of half-maximal effect; % is set by controls: 0 for no effect and ±100 for the full control effect; nearly all actives have a fitted effect of over 55% in size
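Cell growth measured by CellTiter-Glo luminescence after a minimum 48 h, 37 C compound exposure with 20 nM CPT in Tdp1-knockout DT40 cells stably expressing hTDP1, seeded 400/well; qHTS titration format.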
D3 ag = activates the human D3 dopamine receptor; AID 652048; 0.58% of 410,000 active; max activation, %; D3R DiscoveRx beta-arrestin cells, luminescence, 90 min; P35462; in the data active = max activation above about 30%; note: 0% is about no effect
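Cells at 1500/well, incubated overnight, then treated with pinned compounds (dopamine as control) for 90 min at 37 degrees C. DiscoveRx reagent added for 30 - 60 minutes at room temperature; luminescence read.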
IL1B secr inh = inhibitors of inflammasome signaling (IL-1 beta secretion); THP-1 LPS/ATP IL-1B secretion, AlphaLISA, 16 h; hits give low values; activity change, % at 57.5 µM; 4.7% of 360,000 active; in the data active = activity change below about -50%; inconclusive = mostly about -30% to -49%; note: % is set by controls: 0 for no effect and ±100 for the full control effect
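Secreted IL-1B measured by AlphaLISA bead assay after 16 h compound exposure of THP-1 cells; compounds (final up to 57.5 uM) added 1 h before LPS (250 ng/mL) and ATP (1.25 mM) stimulation; lower signal means less secretion.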
TDP1 cell noCPT = qHTS for Inhibitors of human tyrosyl-DNA phosphodiesterase 1 (TDP1): qHTS in cells in absence of CPT. DT40 Tdp1-/- hTDP1 cells, no CPT, ATP luminescence, 48 h. Potency, µM (highest dose often 46.2 µM), for inactives: top-dose activity change, negative = growth inhibition, usual class: inhibitors. 15% of 420,000 active; note: potency is the fitted concentration of half-maximal effect; % is set by controls: 0 for no effect and ±100 for the full control effect; nearly all actives have a fitted effect of over 55% in size
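A cellular qHTS used chicken DT40 cells lacking endogenous Tdp1 but carrying stably transfected human TDP1. Compounds were applied without camptothecin, and cell growth kinetics were judged by ATP-dependent luminescence after ≥48 hr.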
Active calls of the source: *. An excerpt weighted towards active compounds, which were near 21% of everything screened. Unless noted, calls come from the whole dose curve; as a rule, active = well fitted inhibition curve with a large enough effect; inconclusive = small, poorly fitted or top-dose-only effect; inactive = flat fitted curve, though single readings scatter.

How did CN(CC(=O)Nc1ccc(OC(F)(F)F)cc1)C1CCCCC1 do in these assays?
D3 antag: -7.7; ClpP mod: -1.2%; DT40 TDP1 CPT: inconclusive; D3 ag: -14.0; IL1B secr inh: inconclusive; TDP1 cell noCPT: -10.8%

What do the screens show for `O=S1(=O)c2ccccc2N(Cc2ccccc2Cl)c2ccccc21`?
ClpP mod: -4.3%; DT40 TDP1 CPT: inconclusive; D3 ag: -13.6; TDP1 cell noCPT: inconclusive

Results for CCOC(=O)N1CCc2cc(OC)c(OC)c3c2c1cc1cc(OC)c(OC)cc13 ?
D3 antag: 71.1; ClpP mod: 28.2µM*; DT40 TDP1 CPT: inconclusive; D3 ag: 26.3; IL1B secr inh: 2.8; TDP1 cell noCPT: 11.6µM*

Results for COc1cc(NC(=O)c2cccs2)ccc1NC(=O)c1cc2ccccc2o1 ?
D3 antag: 6.5; ClpP mod: -3.0%; DT40 TDP1 CPT: inconclusive; D3 ag: 4.5; IL1B secr inh: -12.7; TDP1 cell noCPT: 11.6µM*

How did N#Cc1ccccc1OCC(=O)NCc1ccccc1CN1CCCC1 do in these assays?
D3 antag: -1.3; ClpP mod: -11.9%; DT40 TDP1 CPT: -9.4%; D3 ag: 0.5; IL1B secr inh: 1.0; TDP1 cell noCPT: -23.4%

What do the screens show for `CCCCC[n+]1ccn(C2=C([O-])c3ccccc3C(=O)/C2=N\S(=O)(=O)c2ccc(Cl)cc2)c1`?
D3 antag: inconclusive; ClpP mod: 2.0%; DT40 TDP1 CPT: 4.61µM*; D3 ag: -0.2; IL1B secr inh: 106.8; TDP1 cell noCPT: 2.91µM*

Results for O=C(Nc1nc2c(s1)CCCC2)c1nn(Cc2ccccc2)c(=O)c2ccccc12 ?
D3 antag: -23.6; ClpP mod: 2.5%; DT40 TDP1 CPT: inconclusive; D3 ag: 12.3; IL1B secr inh: 3.1; TDP1 cell noCPT: 23.1µM*

How did O=C(Nc1nc2c(F)cccc2s1)c1ccc2c(c1)OCCO2 do in these assays?
ClpP mod: 4.1%; DT40 TDP1 CPT: inconclusive; D3 ag: -2.5; TDP1 cell noCPT: inconclusive

What do the screens show for `CC(C)Cc1ccc(CN2CCCC(NC(=O)c3ccnn3C)C2)cc1` (centres undefined)?
D3 antag: 10.0; ClpP mod: -0.6%; DT40 TDP1 CPT: 18.4µM*; D3 ag: 1.4; IL1B secr inh: -22.8; TDP1 cell noCPT: 23.1µM*

How did O=C(c1ccc(OC2CCN(Cc3ccc(C(F)(F)F)cc3)CC2)cc1)N1CCCCC1 do in these assays?
D3 antag: -4.4; DT40 TDP1 CPT: inconclusive; D3 ag: -13.7; IL1B secr inh: 4.0; TDP1 cell noCPT: 20.6µM*

How did COCCN(C(=O)COC(=O)CSc1ccc2ccccc2c1)c1c(N)n(Cc2ccccc2)c(=O)[nH]c1=O do in these assays?
D3 antag: 2.3; ClpP mod: -1.1%; DT40 TDP1 CPT: -1.7%; D3 ag: 7.2; IL1B secr inh: 13.5; TDP1 cell noCPT: 1.4%

What do the screens show for `CCOC(=O)c1ccc(-c2ccc(/C=N/NC(=O)CN(c3cccc(C)c3)S(C)(=O)=O)o2)cc1`?
D3 antag: 14.6; ClpP mod: -16.6%; DT40 TDP1 CPT: inconclusive; D3 ag: 0.5; IL1B secr inh: 13.2; TDP1 cell noCPT: 14.6µM*

Results for CCN(CC)c1ccc([N+](=O)[O-])cc1C(=O)N1CCOCC1 ?
D3 antag: 2.4; DT40 TDP1 CPT: 1.6%; D3 ag: -4.6; IL1B secr inh: -1.5; TDP1 cell noCPT: -5.7%

How did O=C(Nc1cccc(C(=O)Nc2cccc(Br)c2)c1)c1ccccc1 do in these assays?
D3 antag: -3.4; ClpP mod: 5.8%; DT40 TDP1 CPT: 23.1µM*; D3 ag: 2.2; IL1B secr inh: -0.7; TDP1 cell noCPT: inconclusive

Results for COc1ccc(S(=O)(=O)Nc2ccccc2C(=O)NN2CCOCC2)cc1OC ?
D3 antag: 0.0; ClpP mod: -4.4%; DT40 TDP1 CPT: -0.5%; D3 ag: 5.8; IL1B secr inh: 17.3; TDP1 cell noCPT: 1.6%

What do the screens show for `CC1CCN(CCCNC(=O)CCCNC(=O)Cn2cnc3sc4c(c3c2=O)CCCC4)CC1`?
D3 antag: -11.4; ClpP mod: -1.3%; DT40 TDP1 CPT: -1.4%; D3 ag: -6.5; IL1B secr inh: -100.6*; TDP1 cell noCPT: 0.1%

How did CCn1c(=NC(=O)c2ccc(S(=O)(=O)N3CCOCC3)cc2)sc2cccc(OC)c21 do in these assays?
D3 antag: 22.8; ClpP mod: 31.6µM*; DT40 TDP1 CPT: 14.6µM*; D3 ag: -0.1; IL1B secr inh: -12.0; TDP1 cell noCPT: 13µM*

Results for COc1ccc(N2CCN(CCCNC(=O)C3COc4ccc(OC)cc4C3)CC2)cc1 (centres undefined) ?
ClpP mod: -15.0%; DT40 TDP1 CPT: 14.6µM*; D3 ag: 7.4; TDP1 cell noCPT: 20.6µM*

Results for CCCCN(C)Cc1c(C(=O)N2CCc3ccccc3C2)nc2ccc(Cl)cn12 ?
D3 antag: 1.9; DT40 TDP1 CPT: -27.6%; D3 ag: -18.1; IL1B secr inh: 28.9; TDP1 cell noCPT: inconclusive

Results for COc1ccc2c(c1)Cc1sc(NC(=O)c3cccs3)nc1-2 ?
D3 antag: 5.4; ClpP mod: 1.4%; DT40 TDP1 CPT: inconclusive; D3 ag: 6.1; IL1B secr inh: -12.5; TDP1 cell noCPT: 20.6µM*

How did COc1ccc2[nH]c(=O)c(CN(Cc3cccs3)Cc3nnnn3C(C)(C)C)cc2c1 do in these assays?
D3 antag: 1.8; ClpP mod: 31.6µM*; DT40 TDP1 CPT: inconclusive; D3 ag: 19.6; IL1B secr inh: -7.6; TDP1 cell noCPT: 23.1µM*

How did OCCN1CCN(Cc2nc(-c3cccc(Cl)c3)no2)CC1 do in these assays?
D3 antag: -4.5; DT40 TDP1 CPT: -22.1%; D3 ag: -12.0; IL1B secr inh: 13.1; TDP1 cell noCPT: -13.9%

Results for COc1ccccc1C(=O)Nc1nnc(-c2ccc(F)cc2)o1 ?
D3 antag: 17.0; ClpP mod: -3.7%; DT40 TDP1 CPT: 7.3%; D3 ag: -6.9; IL1B secr inh: 0.0; TDP1 cell noCPT: -28.1%
